The values below come from PubChem BioAssay (Tox21).

Results filed as inconclusive are left out. Active and inactive are the calls of the source. Unless noted, calls follow the shape of the full dose curve.

A short description of test [1]: Nuclear factor erythroid 2-related factor 2/antioxidant responsive element (Nrf2/ARE) small molecule agonists: qHTS cell viability counter screen in human keratinocytes (AID 1919968; active = well fitted curve in the direction sought with a large enough effect in the repeat runs; an effect the other way counts as inactive or inconclusive; also: nearly all actives have a fitted effect of over 55% in size). Put shortly:
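Stably transfected HaCaT (KeratinoSens), 1,500/well. Test agents in DMSO were applied for 23 h, 37 C/5% CO2. CellTiter-Fluor was incubated 1 h before the fluorescence read.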
A general note: qHTS replaces the single test concentration by a dilution series.

A short description of test [2]: Nuclear factor erythroid 2-related factor 2/antioxidant responsive element (Nrf2/ARE) small molecule agonists: luciferase reporter gene qHTS assay in human keratinocytes (AID 1919969). Also: nearly all actives have a fitted effect of over 35% in size.
The nature of test [3]: G protein-coupled receptor (GPCR) small molecule agonists, calcium flux assay: HEK293 wild type cell line counter screen (AID 1920065). An outline of the steps: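 Following 18 h incubation at 37 C/5% CO2, plates got calcium dye for 1 h; compounds, ATP or DMSO were then pinned in and fluorescence followed kinetically (480/540 nm).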
The nature of test [4]: p53 small molecule agonists, cell-based qHTS assay with human liver microsomes (AID 1963577).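 Also: p53 response element beta-lactamase reporter cells with liver microsomes plus NADPH.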 An outline of the steps: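 Metabolically competent format: test substances, human liver microsomes and NADPH (both 0.5 mg/mL final) incubated with p53RE-bla cells 16 h at 37 C. Beta-lactamase reporter signal then quantified by fluorescence.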
Test [5] is described as follows: p53 small molecule agonists, cell-based qHTS assay with rat liver microsomes (AID 1963578). Put shortly: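 Each plate received p53RE-bla cells, then compound, then rat liver microsomes and NADPH (both 0.5 mg/mL final). Plates were held 16 h at 37 C, and beta-lactamase activity was detected with LiveBLAzer over 2 h.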
Test [6] in a line: p53 small molecule agonists, cell-based qHTS assay with human liver microsomes: qHTS cell viability counter screen (AID 1963579). Also: nearly all actives have a fitted effect of over 45% in size. An outline of the steps: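 Tox21 library compounds, delivered from DMSO stocks, were tested on p53RE-bla cells together with 0.5 mg/mL human liver microsomes and 0.5 mg/mL NADPH (final) over 16 h at 37 C; CellTiter-Glo luminescence served as the cytotoxicity measure.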

Test [7] can be described thus: p53 small molecule agonists, cell-based qHTS assay with rat liver microsomes: qHTS cell viability counter screen (AID 1963580). Also: nearly all actives have a fitted effect of over 45% in size. An outline of the steps:
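Cytotoxicity counter screen: intracellular ATP measured by CellTiter-Glo luminescence in the same wells as the beta-lactamase reporter read, on HCT-116 p53RE-bla cells exposed 16 h at 37 C to compounds with rat liver microsomes and NADPH, each 0.5 mg/mL final.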

The nature of test [8]: p53 small molecule agonists, cell-based qHTS assay: qHTS cell viability counter screen (AID 1963581). Also: nearly all actives have a fitted effect of over 45% in size. Put shortly: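 qHTS counter screen: 16 h compound exposure at 37 C of p53RE-bla HCT-116 cells (4,000 per well, seeded 5 h prior), cell viability by ATP luminescence.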
Test [9] concerns the target 5-hydroxytryptamine receptor 2A (Homo sapiens) (UniProt P28223). The experiment in a line: 5-hydroxytryptamine receptor 2A (HTR2A) small molecule antagonists, cell-based qHTS assay (AID 1963586). Also: nearly all actives have a fitted effect of over 45% in size. Put shortly: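 CHO cells stably expressing human HTR2A were plated for 18 h at 37 C, then loaded with calcium dye for 1 h. Compounds were preincubated 5 min at room temperature before DOI (4 nM solution) was added. Kinetic fluorescence was read for 3 min.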

Test [10] shares this target. The experiment in a line: 5-hydroxytryptamine receptor 2A (HTR2A) small molecule agonists, cell-based qHTS assay (AID 1963587). Also: nearly all actives have a fitted effect of over 30% in size. Put shortly: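 CHO cells stably expressing human HTR2A, plated 18 h, loaded with calcium dye 1 h at 37 C. Agonist mode: compounds added and intracellular calcium fluorescence recorded kinetically for 2 min at 1 sec intervals.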
Test [11] deals with Muscarinic acetylcholine receptor M1 (Homo sapiens) (UniProt P11229). The experiment in a line: Cholinergic receptor muscarinic 1 (CHRM1) small molecule antagonists, cell-based qHTS assay (AID 1963588). Also: nearly all actives have a fitted effect of over 40% in size. An outline of the steps:
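Compounds were tested at 15 concentrations in three independent runs. Dye-loaded CHRM1-CHO cells were exposed 5 min at room temperature before stimulation by acetylcholine added at 50nM. Intracellular calcium was read kinetically on FDSS for 3 min.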

Test [12] shares this target. The experiment in a line: Cholinergic receptor muscarinic 1 (CHRM1) small molecule agonists, cell-based qHTS assay (AID 1963589). Also: nearly all actives have a fitted effect of over 35% in size. Put shortly: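 Kinetic fluorescence (1 s intervals) of calcium-sensitive dye in human M1 CHO cells after compound addition; cells pre-incubated 18 h at 37 C/5% CO2 and dye-loaded 1 h.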
Test [13] can be described thus: cAMP Responsive Elements (CRE) small molecule agonists, cell-based qHTS assay (AID 1963590). An outline of the steps:
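Test agents in DMSO were incubated 3 h at 37 C/5% CO2 with CRE-bla HEK 293T cells seeded 18 h earlier; LiveBLAzer B/G FRET substrate was added and read after 2 h at room temperature.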

A short description of test [14]: cAMP Responsive Elements (CRE) small molecule antagonists, cell-based qHTS assay (AID 1963591; active = well fitted inhibition curve with a large enough effect in the signal ratio in the repeat runs, not every such curve was filed as active; the % refers to the signal ratio). Put shortly:
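Reporter line CRE-bla HEK 293T in dialyzed-FBS DMEM; cells preincubated 18 h, treated 3 h with compound plus NKH477 (0.25 uM final); LiveBLAzer FRET, 2 h RT.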

Test [15] addresses Beta-2 adrenergic receptor (Homo sapiens) (UniProt P07550). The experiment in a line: Adrenergic beta2 receptor (ADRB2) small molecule antagonists, cell-based qHTS assay (AID 1963592). Also: series mostly up to about 92 µM; nearly all actives have a fitted effect of over 50% in size. Put shortly: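 Assay format: CHO-ADRB2 cells, 18-20hr seeding at 37C/5% CO2, then compound plus 1nM isoproterenol agonist mix for 0.5hr RT. Homogeneous time-resolved fluorescence cAMP detection after 1hr, expressed as 665/615 nm ratio.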

In test [16] the target is D(2) dopamine receptor (Homo sapiens) (UniProt P14416). The experiment in a line: Dopamine D2 receptor (DRD2) small molecule agonists, cell-based qHTS assay (AID 1963594). Also: nearly all actives have a fitted effect of over 35% in size. An outline of the steps: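 HEK293 cells stably expressing human DRD2, pre-treated with PDE inhibitor Ro20-1724 (0.1 mM final) and compound 10 min at room temperature, then stimulated with NKH477 (200nM […]) for 30 min. cAMP read by HTRF (665/620 nm).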
D(2) dopamine receptor (Homo sapiens), sequence (P14416 whole entry, looked up): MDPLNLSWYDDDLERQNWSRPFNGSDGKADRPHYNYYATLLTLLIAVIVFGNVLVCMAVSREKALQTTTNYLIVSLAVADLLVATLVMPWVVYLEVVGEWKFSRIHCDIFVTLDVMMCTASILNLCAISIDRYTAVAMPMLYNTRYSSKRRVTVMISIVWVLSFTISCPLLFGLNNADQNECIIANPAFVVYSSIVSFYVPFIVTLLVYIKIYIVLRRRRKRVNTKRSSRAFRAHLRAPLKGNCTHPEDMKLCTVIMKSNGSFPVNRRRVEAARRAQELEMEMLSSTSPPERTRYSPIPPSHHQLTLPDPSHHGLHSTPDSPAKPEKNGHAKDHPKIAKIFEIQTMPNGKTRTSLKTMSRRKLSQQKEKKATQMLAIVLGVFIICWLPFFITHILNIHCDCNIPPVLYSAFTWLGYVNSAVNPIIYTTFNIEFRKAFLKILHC

In test [17] the target is KiSS-1 receptor (Homo sapiens) (UniProt Q969F8). The experiment in a line: Human kisspeptin (KISS1R) small molecule agonists, calcium flux assay in KISS1R-HEK293 cells (AID 1920064; active = well fitted curve in the direction sought with a large enough effect in the repeat runs; an effect the other way counts as inactive or inconclusive). Put shortly:
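After overnight (18 h) culture at 37 C/5% CO2, human KISS1R-HEK293 cells received calcium dye for 1 h, then test compound; emission at 540 nm (excitation 480 nm) was tracked for 3 min.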
On the technique in general: Calcium assays in cells follow changes in intracellular calcium, usually with a dye or a luminescent sensor.

Test [18] is described as follows: p53 small molecule agonists, cell-based qHTS assay (AID 1963582; active = well fitted activation curve with a large enough effect in the signal ratio in the repeat runs, not every such curve was filed as active; the % refers to the signal ratio). Put shortly: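 Measured: fluorescence from cleaved LiveBLAzer substrate. System: p53RE-bla cells, 16 h compound treatment at 37 C, 2 h substrate step at room temperature.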
The target of test [19] is Beta-2 adrenergic receptor (Homo sapiens) (UniProt P07550). The experiment in a line: Adrenergic beta2 receptor (ADRB2) small molecule agonists, cell-based qHTS assay (AID 1963593). Also: potency is read from the fitted curve at half-maximal effect.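 As to activation: CHO cells stably overexpressing human ADRB2.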 An outline of the steps:
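CHO cells stably over-expressing ADRB2 were plated overnight at 37C, then dosed with compounds plus a stimulation mix containing 100uM IBMX and 25uM Ro-20-1724 for 0.5hr at room temperature. cAMP was measured by HTRF competition, 1hr.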

Test [20] has as its target D(2) dopamine receptor (Homo sapiens) (UniProt P14416). The experiment in a line: Dopamine D2 receptor (DRD2) small molecule antagonists, cell-based qHTS assay (AID 1963595; active = well fitted inhibition curve with a large enough effect in the signal ratio in the repeat runs, with a control signal flat; the % refers to the signal ratio). An outline of the steps:
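HEK293 cells stably expressing DRD2 were preincubated with 0.1 mM Ro20-1724, then with compound for 10 min at room temperature. Cells were stimulated with 200 nM NKH477 plus 12 nM quinpirole for 30 min, and cAMP was read by HTRF.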

Beta-2 adrenergic receptor (Homo sapiens), sequence (P07550 whole entry, looked up): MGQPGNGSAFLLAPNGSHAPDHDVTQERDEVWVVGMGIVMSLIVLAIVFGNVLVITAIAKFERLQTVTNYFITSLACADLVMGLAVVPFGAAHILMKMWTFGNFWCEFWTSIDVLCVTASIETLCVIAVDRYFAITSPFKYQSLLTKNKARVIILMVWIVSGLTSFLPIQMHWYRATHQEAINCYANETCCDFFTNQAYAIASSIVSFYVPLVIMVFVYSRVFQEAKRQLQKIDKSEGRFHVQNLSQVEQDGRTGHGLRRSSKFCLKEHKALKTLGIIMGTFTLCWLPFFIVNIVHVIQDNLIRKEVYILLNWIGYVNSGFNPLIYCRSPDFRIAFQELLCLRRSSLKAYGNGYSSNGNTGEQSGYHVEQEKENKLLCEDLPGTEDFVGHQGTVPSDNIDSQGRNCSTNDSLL
KiSS-1 receptor (Homo sapiens), sequence (Q969F8 whole entry, looked up): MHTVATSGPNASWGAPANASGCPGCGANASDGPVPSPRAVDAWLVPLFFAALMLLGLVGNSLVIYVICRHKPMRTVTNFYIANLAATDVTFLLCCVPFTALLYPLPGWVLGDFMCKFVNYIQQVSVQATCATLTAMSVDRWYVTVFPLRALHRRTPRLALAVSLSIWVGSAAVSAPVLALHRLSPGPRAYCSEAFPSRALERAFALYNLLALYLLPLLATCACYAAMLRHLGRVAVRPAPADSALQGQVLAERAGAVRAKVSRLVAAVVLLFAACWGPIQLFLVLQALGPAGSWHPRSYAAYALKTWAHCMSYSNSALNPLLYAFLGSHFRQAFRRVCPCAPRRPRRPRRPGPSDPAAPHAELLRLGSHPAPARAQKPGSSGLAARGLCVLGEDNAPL
5-hydroxytryptamine receptor 2A (Homo sapiens), sequence (P28223 whole entry, looked up): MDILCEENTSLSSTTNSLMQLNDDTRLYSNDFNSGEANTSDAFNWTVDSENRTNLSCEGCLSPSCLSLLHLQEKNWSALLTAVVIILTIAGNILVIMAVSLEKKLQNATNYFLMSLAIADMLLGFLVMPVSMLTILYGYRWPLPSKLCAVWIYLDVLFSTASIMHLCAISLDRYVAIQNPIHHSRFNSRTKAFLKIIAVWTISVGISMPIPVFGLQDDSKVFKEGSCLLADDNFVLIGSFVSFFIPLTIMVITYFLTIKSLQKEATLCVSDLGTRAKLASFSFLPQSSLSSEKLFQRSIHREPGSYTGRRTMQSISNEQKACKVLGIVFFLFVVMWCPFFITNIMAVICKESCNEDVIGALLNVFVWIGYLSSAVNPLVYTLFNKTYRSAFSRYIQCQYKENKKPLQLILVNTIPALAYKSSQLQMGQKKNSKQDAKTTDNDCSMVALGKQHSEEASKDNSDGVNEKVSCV
Muscarinic acetylcholine receptor M1 (Homo sapiens), sequence (P11229 whole entry, looked up): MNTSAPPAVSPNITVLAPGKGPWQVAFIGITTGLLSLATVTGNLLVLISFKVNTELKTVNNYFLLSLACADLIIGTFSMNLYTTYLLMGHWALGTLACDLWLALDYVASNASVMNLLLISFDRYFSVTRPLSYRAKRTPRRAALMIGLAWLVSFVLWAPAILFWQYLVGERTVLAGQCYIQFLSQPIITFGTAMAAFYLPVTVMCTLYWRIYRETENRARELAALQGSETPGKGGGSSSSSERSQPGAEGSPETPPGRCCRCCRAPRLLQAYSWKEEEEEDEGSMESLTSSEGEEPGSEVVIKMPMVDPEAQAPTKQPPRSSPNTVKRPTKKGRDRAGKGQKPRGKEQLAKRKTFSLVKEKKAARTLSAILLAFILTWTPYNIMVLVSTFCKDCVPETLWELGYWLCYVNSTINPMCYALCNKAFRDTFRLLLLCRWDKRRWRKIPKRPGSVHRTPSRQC

For `CCCN1CCCC[C@H]1C(=O)Nc1c(C)cccc1C`, the Potency entry in [1], in [2], in test [3], in test [4], in [5] and in test [6] was “inactive” each time. Also, the Potency result in test [7], in [8], in test [9], in [10], in [11] and in [12] was “inactive” throughout. Also, the Potency entry in test [13], in test [14], in test [15] and in test [16] was “inactive” in each case.
Regarding `NS(=O)(=O)c1cc2c(cc1C(F)(F)F)NC(Cc1ccccc1)NS2(=O)=O` (stereo unspecified), the Potency result in test [1], in test [17], in test [3], in test [4], in test [5] and in test [6] was “inactive” in each case. For the same molecule, the Potency result in [7], in [8], in test [18], in test [9], in test [10] and in test [11] was “inactive” in each case. The Potency result in test [12], in test [13], in test [14], in test [15] and in [16] was “inactive” throughout. The Potency in [19] is 1.5 µM (active).
Consider `CC(C)=CCCC(C)O` (stereo unspecified), for which the Potency entry in [1], in test [17], in test [3], in test [4], in test [5] and in test [6] was “inactive” in each case. Further, the Potency entry in test [7], in test [8], in [18], in test [9], in test [10] and in [11] was “inactive” in each case. Further, the Potency entry in [12], in test [13], in test [14], in test [15], in test [19] and in test [16] was “inactive” throughout. In [20], the Potency entry was “inactive”.
`CC(C=O)Cc1ccc(C(C)(C)C)cc1` (stereo unspecified): the Potency result in [1], in test [17], in test [3], in test [4], in test [5] and in test [6] was “inactive” in each case. For the same molecule, the Potency result in [7], in test [8], in test [18], in [9], in test [10] and in test [11] was “inactive” each time. The Potency entry in test [12], in [13], in [14], in test [15], in [19] and in test [16] was “inactive” in each case. In test [20], the Potency entry was “inactive”.
For the molecule `C=C[C@H]1CN2CC[C@H]1C[C@@H]2[C@@H](O)c1ccnc2ccc(OC)cc12`, the Potency entry in [1], in [2], in test [3], in [6], in [7] and in test [8] was “inactive” throughout. Further, the Potency result in test [9], in test [11], in [12], in test [13], in test [14] and in test [15] was “inactive” in each case. Besides, the Potency entry in [16] and in test [20] was “inactive” in each case.
Turning to `N#Cc1ccc(C2CCCc3cncn32)cc1` (stereo unspecified), the Potency entry in test [1], in test [17], in test [3], in test [4], in test [5] and in [6] was “inactive” each time. In addition, the Potency result in test [7], in [8], in test [18], in [9], in [10] and in test [11] was “inactive” in each case. Also, the Potency entry in test [12], in test [13], in test [14], in test [15], in test [19] and in [16] was “inactive” throughout. Also, the Potency entry in test [20] was “inactive”.
On to `CCC(=O)OCc1ccc(OC)cc1`, for which the Potency entry in [1], in test [2], in [3], in test [4], in test [5] and in test [6] was “inactive” in each case. Further, the Potency entry in test [7], in test [8], in test [9], in test [10], in test [12] and in test [13] was “inactive” in each case. The Potency result in [14], in test [15], in test [19] and in test [20] was “inactive” in each case.
Regarding `O=Nc1ccc(NO)cc1`, the Potency result in test [1], in test [17], in test [3], in test [4], in test [5] and in test [6] was “inactive” in each case. The Potency result in [7], in test [8], in test [18], in test [9], in test [10] and in [11] was “inactive” each time. For the same molecule, the Potency entry in test [12], in test [13] and in test [14] was “inactive” each time.
